We go through 17 compounds from PubChem BioAssay (Tox21).

Structures are written as SMILES. Inconclusive results are not listed. Activity calls are given as the source filed them. Unless noted, calls follow the shape of the dose curve; as a rule, active = well fitted curve in the direction sought with a large enough effect in the repeat runs; inconclusive = weak or mixed curves; inactive = no such curve, though single readings can be large; an effect the other way counts as inactive or inconclusive.

Test [1] can be described thus: qHTS assay for small molecules that induce genotoxicity in human embryonic kidney cells expressing luciferase-tagged ATAD5 (AID 651632). Also: nearly all actives have a fitted effect of over 15% in size. The essentials: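 HEK293T cells carrying a luciferase reporter tagged to ATAD5 were exposed to compound or DMSO vehicle for 16 hr at 37C, 5% CO2. Amplite was added, and after 30 min at room temperature luciferase activity was read as a marker of ATAD5 induction.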
(In general: Quantitative high-throughput screening tests each substance at several concentrations.)

Test [2] in a line: qHTS assay for small molecules that induce genotoxicity in human embryonic kidney cells expressing luciferase-tagged ATAD5 - cell viability (AID 651634; calls by dose curve; also: nearly all actives have a fitted effect of over 25% in size; also: potency is read from the fitted curve at half-maximal effect). The essentials:
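HEK293T cells expressing luciferase-tagged ATAD5 were exposed to compound or DMSO for 15.5 hr at 37C, 5% CO2. Viability was then read as live-cell protease activity by CellTiter-Fluor fluorescence after 30 min at 37C.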

The nature of test [3]: qHTS assay for small molecule disruptors of the mitochondrial membrane potential - cell viability (AID 720634; calls by dose curve;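 also: human HepG2 liver cancer cells; series mostly up to about 83 µM; nearly all actives have a fitted effect of over 20% in size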). The essentials:
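HepG2 cells seeded overnight at 37 C, then exposed to compound or DMSO for 1 hr at 37 C, 5% CO2. m-MPI dye added, then CellTiter-Glo for 30 min at room temperature; viability read as ATP luminescence.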

The nature of test [4]: qHTS assay to test for compound auto fluorescence at 535 nm (green) in HepG2 cells (AID 720675).
Test [5] in a line: qHTS assay to test for compound auto fluorescence at 535 nm (green) in HEK293 cells (AID 720680).
Test [6] is described as follows: qHTS assay to test for compound auto fluorescence at 460 nm (blue) in HEK293 cell free culture (AID 720681). The essentials:
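Blue fluorescence (Ex 405/Em 460 nm, triamterene-equivalent) was read immediately after pin transfer of compound or DMSO into medium (DMEM, 10% FBS) without cells.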

Test [7] is described as follows: qHTS assay to test for compound auto fluorescence at 535 nm (green) in HEK293 cell free culture (AID 720682). The essentials: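 No cells present: wells hold DMEM supplemented with 10% FBS, into which compound or vehicle is pinned. Green emission is then recorded (485 nm excitation, 535 nm emission) and scaled to fluorescein.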
A short description of test [8]: qHTS assay to test for compound auto fluorescence at 590 nm (red) in HEK293 cell free culture (AID 720683). In short, it runs like this: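 Red-channel autofluorescence of compounds in culture medium (DMEM, 10% FBS), no cells, measured at 540/590 nm. Rose Bengal sodium is the reference fluorophore for equivalence.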
Test [9] can be described thus: qHTS assay to test for compound auto fluorescence at 590 nm (red) in HepG2 cell free culture (AID 720684). In short, it runs like this: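 Plate contents were MEM with 10% FBS plus test compound or DMSO, no cells. Fluorescence was recorded with 540 nm excitation and 590 nm emission.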
A short description of test [10]: qHTS assay to test for compound auto fluorescence at 460 nm (blue) in HepG2 cell free culture (AID 720685). The essentials: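 Compound (23 nL) or DMSO pinned into cell-free MEM with 10% FBS; blue fluorescence read at 405/460 nm excitation/emission, expressed as auto-fluorescence equivalency to triamterene.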
The nature of test [11]: qHTS assay for identifying genotoxic compounds that show differential cytotoxicity against isogenic chicken DT40 cell lines with known DNA damage response pathways - Rad54/Ku70 mutant cell line (AID 743015). Also: nearly all actives have a fitted effect of over 60% in size. Also: potency is read from the fitted curve at half-maximal effect.
Test [12] in a line: qHTS assay to identify small molecule antagonists of the androgen receptor (AR) signaling pathway using the MDA cell line - cell viability counter screen (AID 743041; also: nearly all actives have a fitted effect of over 45% in size; also: potency is read from the fitted curve at half-maximal effect). In short, it runs like this: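 R1881-driven MDA-kb2 AR-luc cells, 3,000/well, were dosed with library compounds for 16 h; cell health came from CellTiter-Fluor fluorescence in the reporter wells.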
Test [13] is described as follows: qHTS assay to identify small molecule antagonists of the thyroid receptor (TR) signaling pathway (AID 743065). Also: nearly all actives have a fitted effect of over 55% in size. Also: potency is read from the fitted curve at half-maximal effect. The essentials: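 Antagonism measured as loss of luciferase signal in GH3 cells stably carrying a TRE-luciferase reporter, co-treated with compound and T3 (1 nM final) for 23.5 h at 37 C. Viability was read in the same well by CellTiter-Fluor.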
A short description of test [14]: qHTS assay to identify small molecule antagonists of the estrogen receptor alpha (ER-alpha) signaling pathway using the BG1 cell line - cell viability counter screen (AID 743081).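 Also: compound given together with 17beta-estradiol as the ER stimulus; series mostly up to about 70 µM; nearly all actives have a fitted effect of over 45% in size.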
The target of the next test is Aromatase (Homo sapiens) (UniProt P11511). Nature of the test: qHTS assay to identify aromatase inhibitors (AID 743083). Also: series mostly up to about 70 µM; nearly all actives have a fitted effect of over 55% in size.
Test [15] is described as follows: qHTS assay to identify aromatase inhibitors - cell viability counter screen (AID 743084).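 Also: cells stimulated with testosterone during compound exposure; nearly all actives have a fitted effect of over 55% in size.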
Test [16] has as its target Aryl hydrocarbon receptor (Homo sapiens) (UniProt P35869). Nature of the test: qHTS assay to identify small molecule that activate the aryl hydrocarbon receptor (AhR) signaling pathway (AID 743085). Also: nearly all actives have a fitted effect of over 15% in size. Also: potency is read from the fitted curve at half-maximal effect. The essentials:
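Compounds were tested in HepG2 hepatocellular carcinoma cells harbouring a stably integrated luciferase gene under control of 20 DREs. Increased reporter signal after 24 h treatment at 37C was taken as AhR activation.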

The nature of test [17]: qHTS assay to identify small molecule that activate the aryl hydrocarbon receptor (AhR) signaling pathway - cell viability counter screen (AID 743086). Also: nearly all actives have a fitted effect of over 45% in size. Also: potency is read from the fitted curve at half-maximal effect. The essentials:
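Cytotoxicity counter screen: CellTiter-Fluor signal (30 min, 37 C) in 4000 HepG2 cells/well carrying the DRE-luciferase reporter, following 24 h compound exposure at 37 C.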

Test [18] can be described thus: qHTS assay to identify small molecule phospholipidosis (PLD) inducers (AID 1259344; active = well fitted curve in the direction sought with a large enough effect; an effect the other way counts as inactive or inconclusive). The essentials:
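Fluorescent phospholipid staining (LipidTOX Red) measured by automated microscopy in fixed HepG2 cells after 24 h treatment; nuclei counterstained with Hoechst 33342; amiodarone as reference inducer.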

Test [19] has as its target Acetylcholinesterase (Homo sapiens) (UniProt P22303). Nature of the test: Acetylcholinesterase (AChE) small molecule antagonists: colormetric cell-based qHTS assay (AID 1347395; calls by dose curve; also: nearly all actives have a fitted effect of over 30% in size; also: potency is read from the fitted curve at half-maximal effect). In short, it runs like this: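 Cells (SH-SY5Y, 2,000 per well) are seeded and left overnight at 37 C. Compound is added for 30 min, then DTNB and acetylthiocholine for a further 90 min at 37 C before absorbance-based thiocholine detection.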

Chain of Aryl hydrocarbon receptor (Homo sapiens) (P35869 whole entry, looked up): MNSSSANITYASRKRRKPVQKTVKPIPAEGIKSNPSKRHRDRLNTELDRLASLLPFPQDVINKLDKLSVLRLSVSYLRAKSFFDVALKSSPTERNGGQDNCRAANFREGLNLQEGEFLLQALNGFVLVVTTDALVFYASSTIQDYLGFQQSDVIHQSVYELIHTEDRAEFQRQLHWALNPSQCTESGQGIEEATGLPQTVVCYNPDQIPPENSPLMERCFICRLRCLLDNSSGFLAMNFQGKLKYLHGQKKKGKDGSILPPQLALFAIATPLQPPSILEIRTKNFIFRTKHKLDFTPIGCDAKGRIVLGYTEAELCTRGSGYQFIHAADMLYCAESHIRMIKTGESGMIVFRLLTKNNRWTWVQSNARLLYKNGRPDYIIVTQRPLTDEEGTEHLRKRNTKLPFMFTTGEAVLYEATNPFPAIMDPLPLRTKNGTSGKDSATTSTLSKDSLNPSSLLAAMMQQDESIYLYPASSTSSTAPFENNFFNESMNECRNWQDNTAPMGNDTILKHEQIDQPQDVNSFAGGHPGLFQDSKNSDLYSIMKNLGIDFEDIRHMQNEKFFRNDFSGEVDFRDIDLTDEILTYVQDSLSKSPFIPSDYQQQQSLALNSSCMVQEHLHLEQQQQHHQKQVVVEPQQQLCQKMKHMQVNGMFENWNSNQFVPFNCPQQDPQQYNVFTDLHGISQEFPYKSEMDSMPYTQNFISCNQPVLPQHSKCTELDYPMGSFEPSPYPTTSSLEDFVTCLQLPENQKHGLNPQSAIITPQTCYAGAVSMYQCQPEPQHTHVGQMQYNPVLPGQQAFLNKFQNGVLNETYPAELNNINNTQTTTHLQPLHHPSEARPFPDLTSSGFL
Chain of Acetylcholinesterase (Homo sapiens) (P22303 whole entry, looked up): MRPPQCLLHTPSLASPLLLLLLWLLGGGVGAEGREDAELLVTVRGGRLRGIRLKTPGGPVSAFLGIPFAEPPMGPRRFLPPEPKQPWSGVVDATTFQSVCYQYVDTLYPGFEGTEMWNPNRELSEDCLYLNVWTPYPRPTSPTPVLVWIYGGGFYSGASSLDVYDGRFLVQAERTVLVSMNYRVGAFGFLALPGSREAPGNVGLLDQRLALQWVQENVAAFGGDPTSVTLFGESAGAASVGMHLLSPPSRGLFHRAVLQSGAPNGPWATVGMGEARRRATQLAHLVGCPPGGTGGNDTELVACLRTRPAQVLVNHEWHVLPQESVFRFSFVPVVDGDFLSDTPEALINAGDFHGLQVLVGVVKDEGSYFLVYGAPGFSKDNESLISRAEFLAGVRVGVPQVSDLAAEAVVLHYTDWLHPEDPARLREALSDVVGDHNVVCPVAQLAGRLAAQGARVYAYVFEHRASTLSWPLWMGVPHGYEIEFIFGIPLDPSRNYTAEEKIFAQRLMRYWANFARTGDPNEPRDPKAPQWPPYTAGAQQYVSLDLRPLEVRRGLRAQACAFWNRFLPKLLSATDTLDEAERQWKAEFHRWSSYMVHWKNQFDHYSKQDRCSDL
Chain of Aromatase (Homo sapiens) (P11511 whole entry, looked up): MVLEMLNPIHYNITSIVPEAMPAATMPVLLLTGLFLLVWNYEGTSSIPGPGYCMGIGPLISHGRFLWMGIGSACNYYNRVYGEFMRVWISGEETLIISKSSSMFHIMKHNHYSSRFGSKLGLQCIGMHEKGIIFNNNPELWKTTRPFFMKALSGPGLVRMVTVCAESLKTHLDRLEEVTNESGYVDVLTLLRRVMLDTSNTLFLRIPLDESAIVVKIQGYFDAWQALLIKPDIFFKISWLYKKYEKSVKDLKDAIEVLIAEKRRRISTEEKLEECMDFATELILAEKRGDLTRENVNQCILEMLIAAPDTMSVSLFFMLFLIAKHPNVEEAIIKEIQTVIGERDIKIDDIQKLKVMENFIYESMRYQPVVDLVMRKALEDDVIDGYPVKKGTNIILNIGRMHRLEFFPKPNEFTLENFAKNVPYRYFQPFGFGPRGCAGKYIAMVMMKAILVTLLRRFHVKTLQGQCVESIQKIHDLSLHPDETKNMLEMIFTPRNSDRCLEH

Turning to `CCC1(C)CC(=O)NC(=O)C1`, the Potency result in [1], in test [2], in test [3], in test [4], in test [5] and in test [6] was “inactive” each time. Further, the Potency result in test [7], in test [10], in [11], in [12], in test [13] and in test [14] was “inactive” each time. In addition, the Potency entry (with Aromatase (Homo sapiens); in test [15]; in [16]; in test [17]; in [18]) was “inactive” throughout. In addition, the call in [8] and in [9] was inactive.

For the compound `[2H]C([2H])([2H])[C@H](N)Cc1ccccc1`, the Potency result in test [1], in test [2], in [3], in test [4], in test [5] and in [6] was “inactive” each time. Further, the Potency entry in test [7], in [10], in test [11], in test [12], in test [13] and in test [14] was “inactive” each time. The Potency entry (with Aromatase (Homo sapiens); in test [15]; in test [16]; in test [17]; in test [18]) was “inactive” throughout. The call in test [8] and in [9] was inactive.

For `CNC(=O)Oc1ccccc1C(=O)Nc1ccccc1`, the Potency result in test [1], in [2], in test [4], in test [5], in [6] and in [7] was “inactive” throughout. The Potency entry (in test [10]; in [12]; in test [14]; with Aromatase (Homo sapiens); in test [15]; in test [17]) was “inactive” throughout. For the same compound, the Potency result in test [18] was “inactive”. Besides, the compound was called inactive in [8] and in [9]. In addition, the figures for the Potency in test [11] and in test [16] were 29.8 µM (active) and 23.7 µM (active), respectively.

Take `CCC(=O)O[C@]1(c2ccccc2)CCN(C)C[C@H]1C`: the Potency result in test [1], in test [2], in [3], in test [4], in [5] and in test [6] was “inactive” in each case. Further, the Potency entry (in [7]; in test [10]; in test [12]; in test [13]; in [14]; in the test with Aromatase (Homo sapiens)) was “inactive” throughout. In addition, the Potency entry in [15], in [16], in test [17] and in test [18] was “inactive” throughout. In addition, the result in test [8] and in [9] was inactive.

As for `COc1cc([C@@H]2c3cc4c(cc3[C@H](O)[C@H]3COC(=O)[C@H]23)OCO4)cc(OC)c1OC`, the Potency result (with Aromatase (Homo sapiens); in test [19]) was “inactive” in each case.

On to `C[C@]12C[C@H]3S[C@H]3C[C@@H]1CC[C@@H]1[C@@H]2CC[C@]2(C)[C@@H](O)CC[C@@H]12`, for which the Potency entry in [1], in test [2], in test [3], in test [4], in test [5] and in test [6] was “inactive” throughout. Further, the Potency result (in test [7]; in [10]; in test [12]; in test [13]; in [14]; with Aromatase (Homo sapiens)) was “inactive” each time. Further, the Potency result in [15], in test [16] and in test [17] was “inactive” each time. Besides, the compound was classed as inactive in test [8] and in test [9].

With `C[N+](C)(C)CCCCCCCCCC[N+](C)(C)C`, the Potency entry (with Aromatase (Homo sapiens); in test [16]) was “inactive” throughout. The Potency in [19] was 15.5 µM (active).

On to `COC(=O)[C@]12CCC(C)(C)C[C@H]1[C@H]1C(=O)C=C3[C@@]4(C)C=C(C#N)C(=O)C(C)(C)[C@@H]4CC[C@@]3(C)[C@]1(C)CC2`, for which the Potency in test [2] was 2.98 µM (active); in test [12], 6.68 µM (active); in test [13], 0.473 µM (active); in test [17], 3.76 µM (active). Also, the Potency entry in [3], in test [4], in [5], in [6], in [7] and in test [10] was “inactive” each time. The Potency result in test [16] and in [18] was “inactive” in each case. The compound was classed as inactive in test [8] and in test [9].

Take `CC1(C)C(C=C(Cl)Cl)C1C(=O)OCc1cccc(Oc2ccccc2)c1` (centres undefined): the Potency entry (with Aromatase (Homo sapiens); in test [16]; in [19]) was “inactive” in each case.

As to `CCN(CC)/[N+]([O-])=N/O`, the Potency result in test [3], in test [4], in test [5], in test [6], in [7] and in test [10] was “inactive” throughout. The Potency entry (in test [12]; in [13]; in test [14]; in the test with Aromatase (Homo sapiens); in test [15]; in test [16]) was “inactive” in each case. For the same compound, the Potency entry in test [17] and in test [18] was “inactive” in each case. Also, the compound was called inactive in [8] and in test [9].

Consider `C[C@@H](N)C(=O)c1ccccc1`, for which the Potency result in test [1], in [2], in test [3], in test [4], in test [5] and in test [6] was “inactive” in each case. For the same compound, the Potency entry in [7], in test [10], in test [11], in test [12], in test [13] and in test [14] was “inactive” in each case. In addition, the Potency entry (in the test with Aromatase (Homo sapiens); in test [15]; in [17]; in test [18]) was “inactive” each time. Besides, the outcome in [8] and in test [9] was inactive.

`CC(=O)OC(C)=O`: the Potency result in [16] and in test [19] was “inactive” throughout.

In the case of `Clc1ccc(Cl)c(Cl)c1Cl`, the Potency result (with Aromatase (Homo sapiens); in test [16]; in [19]) was “inactive” in each case.

As for `F/C(COc1ccc2c(c1)[nH]c1ccccc12)=C1/CN2CCC1CC2`, the Potency entry in [1], in [2], in test [3], in [4], in test [5] and in test [6] was “inactive” in each case. In addition, the Potency result in [7], in test [10] and in test [12] was “inactive” throughout. The compound was classed as inactive in [8] and in test [9]. Besides, the Potency is 7.5 µM (active) in [11], 8.41 µM (active) in [13], 10.6 µM (active) in test [16] and 21.1 µM (active) in test [17].

For the compound `Cc1ccc(C)cc1`, the Potency result (with Aromatase (Homo sapiens); in test [19]) was “inactive” throughout.

For the compound `Cc1c(N)cccc1N`, the Potency result (with Aromatase (Homo sapiens); in test [19]) was “inactive” in each case. The Potency in [16] was 27.9 µM (active).

Regarding `CCOC(=O)C1(c2ccccc2)CCCN(C)CC1` (centres undefined), the Potency entry in test [2], in test [3], in test [4], in test [5], in [6] and in test [7] was “inactive” throughout. Besides, the Potency result (in [10]; in test [11]; in test [12]; in [13]; in test [14]; in the test with Aromatase (Homo sapiens)) was “inactive” each time. The Potency entry in test [15], in [16], in test [17] and in test [18] was “inactive” each time. The compound was called inactive in [8] and in [9].
